Screens deposited in PubChem by National Center for Advancing Translational Sciences (NCATS).
JMJD2A Tudor – blocks the human JMJD2A Tudor domain | Potency, µM (highest dose often 114 µM), inactives show top-dose activity change, negative = inhibition, usual class: inhibitors | AlphaScreen JMJD2A-Tudor / H3K4me3 peptide binding | O75164 | 390,000 compounds, 4.4% hits; note: % is set by controls: 0 for no effect and ±100 for the full control effect; nearly all actives have a fitted effect of over 50% in size
Target sequence (O75164 whole entry, looked up, the tested form may be a part): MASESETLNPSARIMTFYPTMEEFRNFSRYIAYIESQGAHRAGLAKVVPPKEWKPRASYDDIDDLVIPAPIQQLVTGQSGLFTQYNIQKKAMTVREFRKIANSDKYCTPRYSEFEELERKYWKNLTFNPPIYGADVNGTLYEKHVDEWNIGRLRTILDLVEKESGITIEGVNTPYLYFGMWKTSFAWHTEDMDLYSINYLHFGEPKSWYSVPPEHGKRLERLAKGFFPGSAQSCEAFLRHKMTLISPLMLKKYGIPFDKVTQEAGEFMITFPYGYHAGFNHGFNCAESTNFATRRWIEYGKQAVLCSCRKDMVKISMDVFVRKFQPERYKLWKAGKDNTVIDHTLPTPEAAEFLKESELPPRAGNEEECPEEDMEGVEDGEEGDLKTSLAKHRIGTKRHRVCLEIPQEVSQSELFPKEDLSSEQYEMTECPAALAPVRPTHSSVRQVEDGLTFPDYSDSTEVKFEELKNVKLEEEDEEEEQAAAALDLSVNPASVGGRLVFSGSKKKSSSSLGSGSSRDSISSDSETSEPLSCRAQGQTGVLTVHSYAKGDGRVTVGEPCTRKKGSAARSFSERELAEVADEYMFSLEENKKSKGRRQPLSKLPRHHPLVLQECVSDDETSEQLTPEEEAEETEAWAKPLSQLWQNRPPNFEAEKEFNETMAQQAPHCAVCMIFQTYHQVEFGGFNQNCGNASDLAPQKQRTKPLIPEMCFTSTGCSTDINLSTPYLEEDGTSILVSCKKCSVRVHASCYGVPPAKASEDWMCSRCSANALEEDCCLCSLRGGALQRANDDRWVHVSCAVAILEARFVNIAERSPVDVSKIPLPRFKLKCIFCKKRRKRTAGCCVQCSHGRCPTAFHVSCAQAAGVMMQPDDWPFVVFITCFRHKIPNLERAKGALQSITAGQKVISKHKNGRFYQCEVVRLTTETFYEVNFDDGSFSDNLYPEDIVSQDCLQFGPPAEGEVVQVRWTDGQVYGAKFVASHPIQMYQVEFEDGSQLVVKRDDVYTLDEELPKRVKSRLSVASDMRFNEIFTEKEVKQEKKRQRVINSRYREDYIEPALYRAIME
L3MBTL1 inh – blocks human L3MBTL1; Q9Y468; AlphaScreen L3MBTL1–H3K9me1 peptide binding; Potency, µM (top dose mostly 57.1 µM), without a hit: at the top dose activity, negative = inhibition, hits mostly inhibitors; 230,000 compounds, 0.66% hits; AID 485360; note: % is set by controls: 0 for no effect and ±100 for the full control effect; nearly all actives have a fitted effect of over 60% in size
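Read-out is AlphaScreen signal from streptavidin donor and nickel chelate acceptor beads (10 ug/mL final each) bridging L3MBTL1 (50 nM) and biotinylated K9-monomethylated H3(1-15) peptide (75 nM), after 30 min compound exposure at room temperature.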
VDR inh – inhibitors of human vitamin D receptor. VDR-SRC2-3 peptide fluorescence polarization, 2 h. 400,000 compounds, 0.93% hits. P11473. Potency, µM, for the others: max response, negative = inhibition, usual class: inhibitors; note: % is set by controls: 0 for no effect and ±100 for the full control effect
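Reagent solutions, kept cold and dark, are dispensed first; compounds are then pinned in at 23 nl, plates briefly spun, and incubated 2 h at ambient temperature. Inhibition of VDR–SRC2-3 peptide binding is read by fluorescence polarization.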
PLK1 PBD block – PLK1 (human) polo-box domain binding inhibition. Plk1 PBD binding of FITC phosphopeptide, fluorescence polarization. Potency, µM, for inactives: max response, negative = inhibition, actives largely listed as inhibitors. 360,000 compounds, 2.8% hits. AID 720504; note: series mostly up to about 57 µM; % is set by controls: 0 for no effect and ±100 for the full control effect; nearly all actives have a fitted effect of over 65% in size
BAZ2B block – inhibitors of human BAZ2B bromodomain | Q9UIF8 | AlphaScreen BAZ2B-H3K14Ac peptide displacement | Potency, µM (series often up to 114 µM), for inactives: at the top dose activity change, negative = inhibition, most hits filed as inhibitors | 360,000 compounds, 4.4% hits | AID 504333; note: % is set by controls: 0 for no effect and ±100 for the full control effect; nearly all actives have a fitted effect of over 60% in size
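Complex of BAZ2B and biotin-H3K14Ac (50 nM apiece) forms over 30 min at RT, then faces library compounds up to 110 uM for another 30 min; AlphaScreen beads added, 20 min dark incubation, luminescence read.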
HP1b chromo inh – HP1-beta chromodomain-methylated histone interaction inhibition; AlphaScreen HP1-beta / biotin-H3K9me3 peptide binding; 390,000 compounds, 0.56% hits; Potency, µM (titrated, usually from 114 µM), for inactives: at the highest dose activity change, negative = inhibition, actives largely listed as inhibitors; P83916; note: nearly all actives have a fitted effect of over 70% in size
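HP1-beta protein (50 nM final) preincubated 30 min at room temperature with biotinylated H3(1-18)K9me3 peptide (50 nM) in PBS pH 7.4, 0.01% Tween-20, then compound added for 30 min. AlphaScreen streptavidin donor/nickel chelate acceptor beads (10 ug/mL final), 30 min dark, luminescence read.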
VDR confirm – confirmation of human vitamin D receptor inhibitors; VDR-coactivator inhibition assay, qHTS confirmation; 840 compounds, 89% hits; Potency, µM, usual class: inhibitors; AID 602199; shares compounds with VDR inh
VDR FP – blocks human VDR-coactivator binding in fluorescein assay. shares compounds with VDR inh. VDR-coactivator binding, fluorescein fluorescence polarization. 840 compounds, 48% hits. Potency, µM (doses to about 57.1 µM), for inactives: top-dose activity change, negative = inhibition, actives largely listed as inhibitors
VDR bla – VDR (human) inhibition, cell-based beta-lactamase validation; VDR beta-lactamase reporter cells, FRET ratio; cells co-treated with VDR agonist LG190178; shares compounds with VDR inh; AID 602202; Potency, µM (doses to about 46.1 µM), for inactives: top-dose activity change, negative = inhibition, usual class: inhibitors; 840 compounds, 23% hits; note: % is set by controls: 0 for no effect and ±100 for the full control effect
VDR cytotox – cytotoxic in counter-screen for VDR inhibitors. cytotoxicity counter-screen, cell viability, qHTS. shares compounds with VDR inh. 840 compounds, 18% hits. Potency, µM (doses to about 48.3 µM), for inactives: top-dose activity change, negative = cytotoxicity, usual class: cytotoxic;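 note: plate controls were DMSO for no effect and high-concentration cycloheximide for full effect; nearly all actives have a fitted effect of over 75% in size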
Numbers without * were called inactive; ? = inconclusive; / = not tested or not shown; [ ] = remark or other dose. Compounds with a hit are over-represented: about 6.9% of the library has one in this group of screens. Calls come from the whole dose curve; as a rule, active = well fitted curve in the direction sought with a large enough effect; inconclusive = small, poorly fitted or top-dose-only effect, or another doubt; inactive = no such curve, though single readings can be large; an effect the other way counts as inactive or inconclusive. Potency is the fitted concentration of half-maximal effect.

SMILES	JMJD2A Tudor	L3MBTL1 inh	VDR inh	PLK1 PBD block	BAZ2B block	HP1b chromo inh	VDR confirm	VDR FP	VDR bla	VDR cytotox
N#Cc1c(Nc2ccccc2)s[nH]c1=O	-30%	/	?	-29%	1%	19%	7.5*	8%	10%	-16%
Cc1cc(NC(=O)Nc2nnc(N3CCCCCC3)s2)ccc1Br	-4%	/	7%	/	0%	37%	/	/	/	/
Cc1cc(=O)n(Cc2cccc(F)c2)c2c1c(C)nn2-c1cccc(F)c1	24%	/	-11%	/	0%	13%	/	/	/	/
O=C(Nc1nc2cc3c(cc2s1)OCCO3)c1ccc(N2C(=O)CCC2=O)cc1	-3%	/	-26%	-4%	4%	45%	/	/	/	/
CCCC(=O)OCCNc1cc(Sc2nccn2C)c2nonc2c1[N+](=O)[O-]	-16%	-1%	50µM*	2.4µM*	-25%	-32%	8.4*	?	16µM*	21µM*
CC(C)(C)c1ccc(-n2nc(C#N)c(Cl)cc2=O)cc1	-19%	/	?	?	-29%	27%	7.9*	8.9µM*	2.6µM*	?
O=[N+]([O-])c1cc(S(=O)(=O)C(F)(F)F)ccc1Sc1nc2ccccc2s1	35µM*	-4%	35µM*	13µM*	7.9µM*	?	9.5*	3.5µM*	?	?
COc1ccccc1/C=N/NC(=S)Nc1cccnc1	-24%	/	-8%	-1%	-15%	30%	/	/	/	/
Cc1cc(C)n2c(SCC(=O)N(C)C3CCCCC3)nnc2n1	1%	5%	-2%	-9%	-6%	68%	/	/	/	/
Cc1ccc(-n2c(COc3cccc(C)c3)n[nH]c2=S)cc1	-21%	-15%	-8%	-5%	-30%	45%	/	/	/	/
COCCN(C(=O)c1snc(C(N)=O)c1N)C(C(=O)NC1CCCCC1)c1ccc(F)cc1 (stereo not drawn)	-16%	20%	3%	-7%	14%	27%	/	/	/	/
Cc1ccc(C(=O)c2coc3c2C(=O)C(=O)c2ccccc2-3)cc1	?	/	7.1µM*	?	?	-25%	4.7*	?	-22%	?
O=C(/C=C/c1cccnc1)c1ccc([N+](=O)[O-])cc1	?	/	?	-20%	-18%	-17%	7.9*	8.9µM*	?	?
O=S(=O)(Nc1c(S(=O)(=O)c2ccccc2)c2nc3ccccc3nc2n1C1CCCCC1)c1ccccc1	11%	?	?	4.2µM*	4%	68%	0.35*	0.35µM*	-15%	-18%
O=C1/C(=C/c2cccc([N+](=O)[O-])c2)CCc2ccccc21	?	-13%	?	-15%	?	-30%	13*	25µM*	?	?
O=S(=O)(/N=S1/CC=CCN1S(=O)(=O)c1ccccc1)c1ccccc1 (stereo not drawn)	?	-11%	3.5µM*	1.5µM*	-3%	?	5.3*	?	-4%	22%
Cc1nn(C(=O)c2ccc(Br)cc2)c(C)c1S(=O)(=O)N1CCOCC1	?	/	-6%	/	0%	24%[57 µM]	/	/	/	/
